{"source": "PubChem BioAssay (NCATS)", "note": "Records with an inconclusive call do not appear. Values without a mark were called inactive. Activity calls are given as the source filed them. The call rests on the fitted dose curve. On the % scale 0 is the no-effect control and ±100 the full control effect; potency means the concentration at half of the fitted maximal effect.", "data": [{"test": "Cytotoxicity counterscreen for inhibitors of SARS-CoV-2 cell entry (AID 1645845); further: nearly all actives have a fitted effect of over 50% in size", "conditions": "cell viability (SARS-CoV-2 entry assay cells); series mostly up to 57.1 µM; activity change, negative = cytotoxicity: at the top concentration", "procedure,_shortened": "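After a 15 min room-temperature ATPLite 1step step, luminescence reflected ATP remaining in HEK293-ACE2 cells exposed to compound for 1 h plus 48 h at 37 C, with percent activity set by cell and no-cell controls.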", "units": {"activity change, negative = cytotoxicity": "%"}, "values": [{"smiles": "COCCNCCCn1c(C(=O)CF)c(-c2ccc(C)cc2)c2c(N)ncnc21", "outcome": "inactive"}, {"smiles": "COc1ccccc1-c1cccc(-c2c(O)c3cc(C#N)c(Cl)cc3[nH]c2=O)c1", "activity change, negative = cytotoxicity": -0.375}, {"smiles": "CCOc1cc(C(=O)Nc2ccc(Cl)c(-c3nc4ccccc4[nH]3)c2)cc(OCC)c1OCC", "outcome": "inactive"}, {"smiles": "CN1CCN(c2c(F)cc3c(=O)c(C(=O)O)cn4c3c2OCN4C)CC1", "outcome": "inactive [at 27.1 µM]"}, {"smiles": "Cc1cccc(-c2[nH]ncc2-c2ccc3ncccc3n2)n1", "outcome": "inactive"}, {"smiles": "C=CCNC(N)=S", "outcome": "inactive"}, {"smiles": "CS(=O)(=O)c1ccc(C(=O)Nc2ccc(Cl)c(-c3ccccn3)c2)c(Cl)c1", "Potency": "inactive"}, {"smiles": "CCCOC(=O)c1ccc(O)cc1", "activity change, negative = cytotoxicity": -1.89}, {"smiles": "NCCCC(N)(C(=O)O)C(F)F", "note": "(configuration not stated)", "Potency": "inactive"}, {"smiles": "Cc1cnc(Nc2ccc(OCCN3CCCC3)cc2)nc1Nc1cccc(S(=O)(=O)NC(C)(C)C)c1", "Potency": "25.1 µM (active)"}, {"smiles": "Cn1c(Nc2ccc(C(F)(F)F)cc2)nc2cc(Oc3ccnc(-c4ncc(C(F)(F)F)[nH]4)c3)ccc21", "activity change, negative = cytotoxicity": 4.84}, {"smiles": "Cc1cccc(-c2nn(C(=S)Nc3ccccc3)cc2-c2ccnc3ccccc23)n1", "activity change, negative = cytotoxicity": -29.3}, {"smiles": "OCCn1cc(-c2cnc3nnn(Cc4ccc5ncccc5c4)c3n2)cn1", "outcome": "inactive"}, {"smiles": "Clc1ccccc1CN1CCc2sccc2C1", "Potency": "inactive"}, {"smiles": "CNC(=O)c1ccc(N2C(=S)N(c3ccc(C#N)c(C(F)(F)F)c3)C(=O)C2(C)C)cc1F", "activity change, negative = cytotoxicity": -23.2}, {"smiles": "CC1(O)CC(c2nc(-c3ccc4ccc(-c5ccccc5)nc4c3)c3c(N)nccn23)C1", "note": "(configuration not stated)", "activity change, negative = cytotoxicity": 1.17}, {"smiles": "CN(C)c1ccc(C2Nc3ccc4ccccc4c3C3=C2C(=O)CC(C)(C)C3)cc1Br", "note": "(configuration not stated)", "activity change, negative = cytotoxicity": -8.2}]}]}
